# Structures can show the parent of a compound that is named as a salt.
# How the values were obtained:
# [1] = test system: CLZ3 (HCA2 human fibroblast dual HR-NHEJ reporter); assay: NHEJ repair efficiency (GFP+ cells) relative to control (log10 fold); higher = more non-homologous end joining; settings: 5 µM; doxycycline 0.5 ug/mL
# [2] = test system: CLZ3 (HCA2 human fibroblast dual HR-NHEJ reporter); assay: HR repair efficiency (tdTomato+ cells) relative to control (log10 fold); higher = more homologous recombination; settings: 5 µM; doxycycline 0.5 ug/mL
# 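Throughout, for HR repair efficiency (tdTomato+ cells) relative to control: compound given one day before doxycycline, which switches on I-SceI endonuclease expression to create double-strand breaks within the integrated reporter.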
# 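Throughout, for NHEJ repair efficiency (GFP+ cells) relative to control: compound given one day ahead of doxycycline, which switches on I-SceI endonuclease to cut the chromosomally integrated reporter and create DSBs.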
SMILES,NHEJ repair efficiency (log10) [1],HR repair efficiency (log10) [2]
CC[C@H]1CN2CC[C@@]3(C(=O)Nc4ccccc43)[C@@H]2C[C@@H]1/C(=C\OC)C(=O)OC [Isorhynchophylline],-0.108,-0.0739
CCN1C[C@@]2(COC)[C@H]3[C@@H](OC)[C@H]4C1[C@]3([C@@H](OC)C[C@H]2OC(C)=O)[C@@H]1C[C@@]2(O)[C@H](OC(=O)c3ccccc3)[C@@H]1[C@]4(OC(C)=O)[C@@H](O)[C@@H]2OC [Acetylaconitine],-0.0797,-0.0667
C[C@H]1CCC2N(C1)C[C@H]1C3CC4[C@@H](CC(=O)C5C[C@@H](O)CC[C@@]54C)C3CCC1[C@]2(C)O (some centres undefined) [Peiminine],-0.0507,0.0963
O=c1cccc2n1CC1CC2CN2CCCCC12 (centres undefined) [Thermopsine],0.0072,-0.25
COc1cc([C@H]2OC[C@H]3[C@H]2CO[C@@H]3c2cc(OC)c(O[C@@H]3O[C@H](CO)[C@@H](O)[C@H](O)[C@H]3O)c(OC)c2)cc(OC)c1O[C@@H]1O[C@H](CO)[C@@H](O)[C@H](O)[C@H]1O [Eleutheroside D],0.0455,-0.0848
C=CCSSCC=C [Garlicin],-0.0895,-0.0428
CN1[C@@H]2C[C@@H](OC(=O)[C@H](CO)c3ccccc3)C[C@H]1[C@@H]1O[C@@H]12 [Scopolamine Hydrobromide],0.039,-0.0275
C=C[C@@H](O)C#CC#C[C@@H](O)/C=C\CCCCCCC [Falcarindiol],-0.109,-0.13
CCN1C[C@]2(C)CC[C@H](OC)[C@@]34C1[C@]1(OCO[C@@]15C[C@H](OC)[C@H]1C[C@]3(O)[C@@H]5[C@H]1OC)[C@@H](OC(C)=O)[C@H]24 [Deltaline],-0.125,-0.263
C[C@@]12C[C@@H](c3ccoc3)OC(=O)[C@@H]1CC[C@]1(C)[C@H]2[C@@H]2C=C[C@@]1(O)C(=O)O2 [Columbin],-0.00145,-0.0272
COC[C@]12CN(C)[C@@H]3[C@@H]4[C@H](OC)[C@H]1[C@@]3([C@@H](OC)C[C@H]2O)[C@@H]1C[C@@]2(O)[C@H](OC(=O)c3ccccc3)[C@@H]1[C@]4(OC(C)=O)[C@@H](O)[C@@H]2OC [Mesaconitine],-0.0215,0.0192
COC[C@]12CN(C)C3[C@@H]4[C@H](OC)[C@H]1[C@@]3([C@@H](OC)C[C@H]2O)[C@@H]1C[C@@]2(O)[C@H](OC(=O)c3ccccc3)[C@@H]1[C@]4(O)[C@@H](O)[C@@H]2OC [Benzoylmesaconine],-0.0412,-0.144
O=c1ccc2cc(O[C@@H]3O[C@H](CO)[C@@H](O)[C@H](O)[C@H]3O)c(O)cc2o1 [Aesculin],0.023,0.148
CCN1C[C@]2(OC(=O)c3ccccc3NC(C)=O)CC[C@H](OC)[C@@]34[C@@H]2C[C@@H]([C@@H]13)[C@@]1(O)C[C@H](OC)[C@H]2C[C@@H]4[C@]1(O)[C@H]2OC [Lappaconitine],0.147,0.0273
c1cc2c(cc1[C@H]1OC[C@H]3[C@@H]1CO[C@H]3c1ccc3c(c1)OCO3)OCO2 [Asarinin],-0.271,-0.223
CCN1C[C@]2(COC)CC[C@H](O)[C@]34C1[C@H]([C@H](OC)[C@H]23)[C@@]1(O)C[C@H](OC)[C@H]2C[C@@H]4[C@@H]1[C@H]2O [Neoline],-0.0435,-0.186
CC1(C)[C@H]2O[C@H]2[C@H]2[C@](C)(O)[C@@H]3CCC4[C@H](O)[C@@]3(C[C@@H](O)[C@@]21O)C[C@@]4(C)O [Rhodojaponin Iii],0.0171,0.0481
COc1cc(C(=O)OC2C3C=COC(OC4OC(CO)C(O)C(O)C4O)C3C3(CO)OC23)ccc1O (centres undefined) [Amphicoside Ii],0.0243,-0.0261
C=C[C@H]1[C@H](O[C@@H]2O[C@H](CO)[C@@H](O)[C@H](O)[C@H]2O)OC=C2C(=O)OCC[C@H]21 [Sweroside],0.0688,0.0254
O=C1CCC[C@@H]2[C@H]3CCCN4CCC[C@@H](CN12)[C@@H]34 [Matrine],-0.00125,-0.0371
Oc1cc(O)cc(/C=C/c2ccc(O)cc2O)c1 [Oxy-Resveratrol],0.00144,-0.164
CC(=O)OC[C@]12[C@H](OC(C)=O)[C@H](OC(C)=O)[C@@H]3[C@@H](OC(C)=O)[C@@]14O[C@@]3(C)COC(=O)c1cccnc1CCC(C)C(=O)O[C@@H]([C@H](OC(=O)c1ccccc1)[C@@H]2OC(C)=O)[C@]4(C)O (some centres undefined) [Wilforine],-0.122,0.027

# Source: the supplement of paper PMC7380943
